The text below walks through data of the supplement of paper PMC11001985.

Chain of UniProt Q9Y490 (Q9Y490 whole entry): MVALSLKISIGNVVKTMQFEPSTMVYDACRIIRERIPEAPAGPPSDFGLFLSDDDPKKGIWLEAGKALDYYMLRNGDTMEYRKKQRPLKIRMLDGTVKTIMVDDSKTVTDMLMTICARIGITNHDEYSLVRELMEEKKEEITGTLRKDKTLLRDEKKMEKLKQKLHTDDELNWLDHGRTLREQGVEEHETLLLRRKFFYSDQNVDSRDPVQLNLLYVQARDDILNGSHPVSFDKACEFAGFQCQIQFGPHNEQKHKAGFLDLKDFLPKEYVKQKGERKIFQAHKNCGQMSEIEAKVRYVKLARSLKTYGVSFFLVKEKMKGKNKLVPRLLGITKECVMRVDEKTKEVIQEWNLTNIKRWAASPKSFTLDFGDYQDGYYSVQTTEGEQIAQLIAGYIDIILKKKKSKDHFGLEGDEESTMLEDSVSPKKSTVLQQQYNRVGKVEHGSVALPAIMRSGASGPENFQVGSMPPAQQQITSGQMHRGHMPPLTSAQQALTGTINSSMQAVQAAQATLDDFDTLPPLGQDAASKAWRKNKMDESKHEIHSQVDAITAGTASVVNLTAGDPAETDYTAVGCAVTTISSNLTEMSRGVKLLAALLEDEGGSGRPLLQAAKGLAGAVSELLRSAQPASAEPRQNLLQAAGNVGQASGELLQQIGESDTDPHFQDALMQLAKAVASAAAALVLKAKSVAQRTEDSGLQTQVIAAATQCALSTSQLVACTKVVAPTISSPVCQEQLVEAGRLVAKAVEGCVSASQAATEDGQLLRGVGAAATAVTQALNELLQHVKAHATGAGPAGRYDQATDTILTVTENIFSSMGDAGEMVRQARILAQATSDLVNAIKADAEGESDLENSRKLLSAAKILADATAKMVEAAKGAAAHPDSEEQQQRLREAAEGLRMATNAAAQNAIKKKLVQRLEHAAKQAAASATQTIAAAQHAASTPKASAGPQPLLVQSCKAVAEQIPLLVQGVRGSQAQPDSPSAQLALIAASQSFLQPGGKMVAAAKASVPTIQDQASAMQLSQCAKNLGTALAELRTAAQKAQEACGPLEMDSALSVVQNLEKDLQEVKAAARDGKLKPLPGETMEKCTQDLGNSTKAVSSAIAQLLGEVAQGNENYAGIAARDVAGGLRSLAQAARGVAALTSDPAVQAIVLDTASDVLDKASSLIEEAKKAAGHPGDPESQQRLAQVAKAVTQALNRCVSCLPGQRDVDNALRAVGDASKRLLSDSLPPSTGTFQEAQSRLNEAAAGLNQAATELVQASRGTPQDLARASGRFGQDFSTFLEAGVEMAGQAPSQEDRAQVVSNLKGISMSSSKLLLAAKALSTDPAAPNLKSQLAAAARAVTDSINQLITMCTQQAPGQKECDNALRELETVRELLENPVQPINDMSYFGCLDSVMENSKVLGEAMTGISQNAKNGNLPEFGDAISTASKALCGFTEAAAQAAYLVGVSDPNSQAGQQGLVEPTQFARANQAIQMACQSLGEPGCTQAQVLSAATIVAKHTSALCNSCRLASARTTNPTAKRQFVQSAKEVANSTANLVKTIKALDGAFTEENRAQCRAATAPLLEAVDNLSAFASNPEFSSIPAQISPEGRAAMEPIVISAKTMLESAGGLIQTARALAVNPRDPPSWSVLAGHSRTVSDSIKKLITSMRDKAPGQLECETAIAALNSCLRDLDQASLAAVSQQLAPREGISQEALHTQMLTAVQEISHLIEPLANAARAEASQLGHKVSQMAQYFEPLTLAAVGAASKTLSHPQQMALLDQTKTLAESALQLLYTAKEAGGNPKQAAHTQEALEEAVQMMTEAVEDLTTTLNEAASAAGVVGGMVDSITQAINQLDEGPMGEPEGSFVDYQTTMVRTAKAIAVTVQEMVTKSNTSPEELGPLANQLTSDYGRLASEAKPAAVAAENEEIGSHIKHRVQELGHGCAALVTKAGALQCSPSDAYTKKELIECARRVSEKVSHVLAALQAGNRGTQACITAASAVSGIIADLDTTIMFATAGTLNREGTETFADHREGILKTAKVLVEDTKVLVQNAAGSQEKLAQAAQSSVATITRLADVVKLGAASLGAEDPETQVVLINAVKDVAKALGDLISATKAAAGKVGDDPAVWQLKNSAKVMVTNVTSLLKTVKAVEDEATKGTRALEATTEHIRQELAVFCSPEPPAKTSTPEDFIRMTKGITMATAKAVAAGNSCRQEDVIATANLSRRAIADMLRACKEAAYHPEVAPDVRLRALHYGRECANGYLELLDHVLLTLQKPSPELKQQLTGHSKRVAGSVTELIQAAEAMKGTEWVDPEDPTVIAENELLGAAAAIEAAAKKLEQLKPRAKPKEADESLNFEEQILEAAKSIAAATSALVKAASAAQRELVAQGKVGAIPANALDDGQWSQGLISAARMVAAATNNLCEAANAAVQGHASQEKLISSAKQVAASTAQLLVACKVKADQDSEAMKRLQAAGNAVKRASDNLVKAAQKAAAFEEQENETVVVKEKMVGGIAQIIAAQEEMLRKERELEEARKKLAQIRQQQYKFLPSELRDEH
Chain of UniProt Q9Y6N7 (Q9Y6N7 whole entry): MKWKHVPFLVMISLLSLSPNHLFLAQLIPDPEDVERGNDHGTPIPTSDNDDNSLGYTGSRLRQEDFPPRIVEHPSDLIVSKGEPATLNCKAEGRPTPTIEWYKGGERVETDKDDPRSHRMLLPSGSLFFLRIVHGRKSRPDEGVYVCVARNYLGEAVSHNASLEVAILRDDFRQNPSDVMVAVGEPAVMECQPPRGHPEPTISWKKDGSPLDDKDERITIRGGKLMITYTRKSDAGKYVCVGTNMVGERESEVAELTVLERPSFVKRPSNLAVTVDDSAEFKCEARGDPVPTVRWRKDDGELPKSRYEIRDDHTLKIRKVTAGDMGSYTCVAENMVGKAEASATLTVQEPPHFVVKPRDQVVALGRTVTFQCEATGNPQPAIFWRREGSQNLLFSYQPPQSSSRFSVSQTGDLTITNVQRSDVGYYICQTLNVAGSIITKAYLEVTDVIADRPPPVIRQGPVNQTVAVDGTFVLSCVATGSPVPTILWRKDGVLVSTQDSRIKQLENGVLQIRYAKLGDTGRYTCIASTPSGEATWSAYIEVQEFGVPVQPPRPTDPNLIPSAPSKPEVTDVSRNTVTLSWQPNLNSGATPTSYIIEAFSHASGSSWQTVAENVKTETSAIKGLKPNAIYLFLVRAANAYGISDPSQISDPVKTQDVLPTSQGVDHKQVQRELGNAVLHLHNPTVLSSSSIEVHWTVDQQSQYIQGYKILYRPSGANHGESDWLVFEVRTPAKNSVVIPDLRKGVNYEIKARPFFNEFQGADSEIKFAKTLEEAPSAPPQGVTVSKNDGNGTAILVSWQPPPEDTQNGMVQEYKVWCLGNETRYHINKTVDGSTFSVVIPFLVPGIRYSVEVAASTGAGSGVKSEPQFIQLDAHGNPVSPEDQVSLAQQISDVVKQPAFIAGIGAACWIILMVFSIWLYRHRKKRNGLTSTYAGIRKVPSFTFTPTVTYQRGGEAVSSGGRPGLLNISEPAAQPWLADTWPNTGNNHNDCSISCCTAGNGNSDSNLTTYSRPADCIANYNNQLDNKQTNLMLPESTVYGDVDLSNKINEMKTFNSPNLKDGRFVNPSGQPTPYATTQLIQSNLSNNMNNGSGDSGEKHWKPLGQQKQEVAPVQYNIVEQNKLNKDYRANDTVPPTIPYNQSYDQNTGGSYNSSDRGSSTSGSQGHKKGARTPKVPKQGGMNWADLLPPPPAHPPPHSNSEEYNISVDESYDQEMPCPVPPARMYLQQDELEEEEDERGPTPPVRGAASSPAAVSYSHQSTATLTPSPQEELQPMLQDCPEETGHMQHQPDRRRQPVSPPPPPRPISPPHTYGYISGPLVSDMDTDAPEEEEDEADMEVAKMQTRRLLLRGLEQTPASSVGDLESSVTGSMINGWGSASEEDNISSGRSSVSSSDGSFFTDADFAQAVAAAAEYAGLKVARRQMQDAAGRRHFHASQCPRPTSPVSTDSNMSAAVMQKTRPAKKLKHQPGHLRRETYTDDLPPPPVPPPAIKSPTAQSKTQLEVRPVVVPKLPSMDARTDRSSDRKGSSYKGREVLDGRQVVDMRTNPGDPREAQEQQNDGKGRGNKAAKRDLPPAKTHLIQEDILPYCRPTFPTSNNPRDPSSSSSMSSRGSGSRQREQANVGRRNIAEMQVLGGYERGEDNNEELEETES
Chain of UniProt P08195 (P08195 whole entry): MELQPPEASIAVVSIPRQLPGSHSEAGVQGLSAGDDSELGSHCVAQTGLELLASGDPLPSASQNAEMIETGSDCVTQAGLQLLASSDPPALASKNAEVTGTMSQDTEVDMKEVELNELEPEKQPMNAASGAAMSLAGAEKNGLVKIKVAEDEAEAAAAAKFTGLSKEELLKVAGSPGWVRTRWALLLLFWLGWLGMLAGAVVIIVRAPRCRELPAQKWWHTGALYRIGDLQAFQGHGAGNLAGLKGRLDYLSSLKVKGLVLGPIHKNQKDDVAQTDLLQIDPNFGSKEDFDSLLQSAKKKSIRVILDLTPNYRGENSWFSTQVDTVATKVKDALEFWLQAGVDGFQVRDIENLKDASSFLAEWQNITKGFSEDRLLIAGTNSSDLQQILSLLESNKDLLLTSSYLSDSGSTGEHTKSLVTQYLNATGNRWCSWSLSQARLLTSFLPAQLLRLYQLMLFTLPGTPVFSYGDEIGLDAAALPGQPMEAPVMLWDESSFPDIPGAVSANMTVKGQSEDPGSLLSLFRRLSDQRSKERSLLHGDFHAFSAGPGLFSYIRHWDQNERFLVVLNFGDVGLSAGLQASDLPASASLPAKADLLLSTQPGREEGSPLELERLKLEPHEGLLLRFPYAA
Chain of UniProt P18859 (P18859 whole entry): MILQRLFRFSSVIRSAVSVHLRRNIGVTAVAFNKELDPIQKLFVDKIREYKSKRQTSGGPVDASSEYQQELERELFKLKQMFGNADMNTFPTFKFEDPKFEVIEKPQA
Chain of UniProt O75915 (O75915 whole entry): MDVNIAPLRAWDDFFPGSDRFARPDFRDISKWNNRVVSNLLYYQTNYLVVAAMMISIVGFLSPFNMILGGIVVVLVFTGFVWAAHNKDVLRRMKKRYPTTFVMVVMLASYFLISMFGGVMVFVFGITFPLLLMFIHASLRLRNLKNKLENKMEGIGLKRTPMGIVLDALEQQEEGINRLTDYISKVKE

Compound in the test: C#CCNC(=O)CCSSCCC(=O)NCCc1ccc(C=O)c(C=O)c1
Description: lysine labeling ratio R10:1 (500 µM / 50 µM probe), SILAC-ABPP in living cells; higher = lower intrinsic lysine reactivity toward the probe, active = 2 or less. The conditions noted are these: HeLa; probe concentrations 500 vs 50 µM. In outline:
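An alkyne-tagged lysine probe with a disulfide linker labelled living HeLa cells in PBS at room temperature at either 50 µM or 500 µM, using SILAC light and heavy cells in forward and reverse label swaps. Lysates were mixed, clicked to biotin-azide, trypsin-digested, enriched on neutravidin, DTT-released, alkylated and measured by LC-MS/MS on a TIMS-TOF Pro. Each lysine's R is the filtered median high-probe/low-probe MS1 peptide ratio, combined as the median over forward and reverse replicates, with 20 as the upper limit.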
Regarding “SPTAN1 (lysine site: K1838) (UniProt Q13813)”, the “lysine labeling ratio R10:1” value is 0.73 (active).

“SLC39A6 (lysine site: K164) (UniProt Q13433)”: the “lysine labeling ratio R10:1” value was 7.08 (inactive). On to “ROBO1 (lysine site: K224) (UniProt Q9Y6N7)”, for which the “lysine labeling ratio R10:1” value is 0.52 (active). Consider “ARL6IP5 (lysine site: K31) (UniProt O75915)”, for which the “lysine labeling ratio R10:1” value was 0.953 (active). UniProt Q16181 (lysine site: K408): the “lysine labeling ratio R10:1” value is 3.83 (inactive).

With “COPA (lysine site: K607) (UniProt P53621)”, the “lysine labeling ratio R10:1” value is 1.94 (active). With “SHMT2 (lysine site: K302) (UniProt P34897)” the figure was 2.59 (inactive). Consider “PLAUR (lysine site: K29) (UniProt Q03405)”, for which the “lysine labeling ratio R10:1” value was 3.61 (inactive).

“NPR3 (lysine site: K127) (UniProt P17342)”: the “lysine labeling ratio R10:1” value is 4.43 (inactive). On to “SPTAN1 (lysine site: K39) (UniProt Q13813)”, for which the “lysine labeling ratio R10:1” value is 2.65 (inactive). On to “CDCP1 (lysine site: K71) (UniProt Q9H5V8)”, for which the “lysine labeling ratio R10:1” value was 2.07 (inactive).

“CCT4 (lysine site: K531) (UniProt P50991)”: the “lysine labeling ratio R10:1” value was 3.03 (inactive).

As for “CKAP4 (lysine site: K405) (UniProt Q07065)”, the “lysine labeling ratio R10:1” value is 1.2 (active). Consider “PFN1 (lysine site: K54) (UniProt P07737)”, for which the “lysine labeling ratio R10:1” value is 3.31 (inactive). Take “KRAS (lysine site: K128) (UniProt P01116)”: the “lysine labeling ratio R10:1” value was 1.02 (active).

UniProt P60842 (lysine site: K146): the “lysine labeling ratio R10:1” value was 3.63 (inactive). The figure for “TLN1 (lysine site: K149) (UniProt Q9Y490)” is 1.5 (active); for “SERPINC1 (lysine site: K260) (UniProt P01008)” it is 5.6 (inactive); for “MYH9 (lysine site: K613) (UniProt P35579)” it is 1.78 (active). In the case of “TLN1 (lysine site: K428) (UniProt Q9Y490)”, the “lysine labeling ratio R10:1” value was 2.34 (inactive). As for UniProt O15354 (lysine site: K405), the “lysine labeling ratio R10:1” value is 1.9 (active). Consider UniProt O60245 (lysine site: K484), for which the “lysine labeling ratio R10:1” value was 1.3 (active). The figure for UniProt P18859 (lysine site: K105) is 3.04 (inactive). Turning to “FGB (lysine site: K422) (UniProt P02675)”, the “lysine labeling ratio R10:1” value is 2.18 (inactive).

As for “ACSL4 (lysine site: K702) (UniProt O60488)”, the “lysine labeling ratio R10:1” value was 2.14 (inactive). For “SLC3A2 (lysine site: K300) (UniProt P08195)”, the “lysine labeling ratio R10:1” value was 6.33 (inactive).

On to “EGFR (lysine site: K133) (UniProt P00533)”, for which the “lysine labeling ratio R10:1” value was 1.08 (active). Turning to “RDX (lysine site: K371) (UniProt P35241)”, the “lysine labeling ratio R10:1” value is 1.33 (active).

On to “LMAN1 (lysine site: K346) (UniProt P49257)”, for which the “lysine labeling ratio R10:1” value was 9.39 (inactive). As to “HSPA5 (lysine site: K523) (UniProt P11021)”, the “lysine labeling ratio R10:1” value was 3.39 (inactive). Take “SDC2 (lysine site: K141) (UniProt P34741)”: the “lysine labeling ratio R10:1” value is 1.35 (active). Consider UniProt Q9HDC9 (lysine site: K356), for which the “lysine labeling ratio R10:1” value is 2.37 (inactive). Regarding “FAS (lysine site: K100) (UniProt P25445)”, the “lysine labeling ratio R10:1” value was 1.44 (active).

“NUCB1 (lysine site: K364) (UniProt Q02818)”: the “lysine labeling ratio R10:1” value is 2.75 (inactive). As for UniProt P61981 (lysine site: K10), the “lysine labeling ratio R10:1” value is 4.23 (inactive). On to UniProt Q15149 (lysine site: K300), for which the “lysine labeling ratio R10:1” value was 2.94 (inactive).

As for “PLS3 (lysine site: K52) (UniProt P13797)”, the “lysine labeling ratio R10:1” value was 2.05 (inactive). As for “ROBO1 (lysine site: K232) (UniProt Q9Y6N7)”, the “lysine labeling ratio R10:1” value is 5.29 (inactive).

On to “SLC3A2 (lysine site: K217) (UniProt P08195)”, for which the “lysine labeling ratio R10:1” value was 7.33 (inactive). With “SEMA3C (lysine site: K495) (UniProt Q99985)”, the “lysine labeling ratio R10:1” value is 2.53 (inactive).
